# Assay outcomes deposited in PubChem by National Center for Advancing Translational Sciences (NCATS).
# VACV Venus inh = qHTS for Stage-Specific Inhibitors of Vaccinia Orthopoxvirus: Venus Reporter Primary qHTS. Potency, µM (titrated, usually from 36.5 µM), inactives show top-dose activity change, negative = inhibition, usual class: inhibitors. Vaccinia virus Venus reporter expression, fluorescence. 330,000 compounds, 0.46% hits; calls by dose curve; tested in A549 cells; note: potency is the fitted concentration of half-maximal effect; nearly all actives have a fitted effect of over 30% in size
# FMDV inh = High Throughput Screening for Foot and Mouth Disease Virus Antivirals. 410,000 compounds, 1.2% hits. Potency, µM (titrated, usually from 57.9 µM), for inactives: at the top dose activity change, negative = inhibition, actives largely listed as inhibitors. AID 1159524, 2015. FMDV antiviral cell-based qHTS; calls by dose curve; tested in HEK293T cells; note: read-out not given here; potency is the fitted concentration of half-maximal effect; nearly all actives have a fitted effect of over 45% in size
# MARV entry inh = qHTS for inhibitors of binding or entry into cells for Marburg Virus | Potency, µM (top dose mostly 37.8 µM), without a hit: top-dose activity change, negative = inhibition, hits mostly inhibitors | 300,000 compounds, 1.8% hits | AID 540276, 2011 | Marburg virus pseudotyped entry inhibition, cell reporter; calls by dose curve; tested in HEK293 cells; note: potency is the fitted concentration of half-maximal effect
# HCMV antiviral = qHTS Assay for inhibitors of the human cytomegalovirus (HCMV); activity change, negative = inhibition, % at 57.5 µM; HFF cells, HCMV-luciferase reporter, 72 h; hits give low values; 410,000 compounds, 4.5% hits; in the data active = activity change below about -60%; inconclusive = no clear call, values can overlap the other calls; inactive = above about -39%
#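 Human foreskin fibroblasts infected with luciferase-reporter HCMV at MOI 1 PFU/cell, compounds at two doses. Luciferase measured 72 h post infection; normalized to buffer-only basal and Salinomycin (10uM) controls.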
# Vaccinia mCherry = qHTS for Stage-Specific Inhibitors of Vaccinia Orthopoxvirus: mCherry Reporter Primary qHTS. Vaccinia virus mCherry reporter infection, fluorescence. Potency, µM (highest dose often 36.5 µM), for the others: at the top dose activity change, negative = inhibition, most hits filed as inhibitors. 310,000 compounds, 0.63% hits. AID 720579, 2013; calls by dose curve; tested in A549 cells; note: potency is the fitted concentration of half-maximal effect; nearly all actives have a fitted effect of over 35% in size
# LASV entry inh = qHTS for Inhibitors of binding or entry into cells for Lassa Virus; Lassa virus pseudotype entry inhibition, cell reporter; Potency, µM (series often up to 37.9 µM), for the others: at the top dose activity change, negative = inhibition, usual class: inhibitors; 300,000 compounds, 1.2% hits; AID 540256, 2011; calls by dose curve; tested in HEK293 cells; note: potency is the fitted concentration of half-maximal effect; nearly all actives have a fitted effect of over 50% in size
# * = called active by the depositor; i = inactive; u = inconclusive; x = no result shown; + = active, no number; [ ] = another dose, or the depositor's remark. A selection: hits, their analogues and other compounds. The true share with any hit is near 6.5%. % is set by controls: 0 for no effect and ±100 for the full control effect.
SMILES,VACV Venus inh,FMDV inh,MARV entry inh,HCMV antiviral,Vaccinia mCherry,LASV entry inh
CCC(=O)N[C@@H]1c2ccccc2C2(CCN(Cc3[nH]c4c(Cl)cccc4c3C)CC2)[C@H]1OC,-9%,-13%,x,x,-7%,x
CCOc1cc2[nH]c(=O)n(CCCCC(=O)N3CCN(c4cccc(Cl)c4)CC3)c(=O)c2cc1OCC,u,25µM*,x,7,u,u
COC(=O)[C@@H]1CC[C@H](C)[C@@H](c2ccc(C)cc2)N1C(=O)c1ccc(C=NO[C@H](C)c2cn([C@@H]3COC[C@@H]3O)nn2)cc1,x,x,4%[14.2 µM],x,x,-17%[14.3 µM]
O=C1C(=O)N(C(C(=O)NCc2ccccc2)C2CCCC2)c2ccccc21 (stereo not given),x,x,x,-9,x,x
CCOC(=O)c1c(CN2CCOCC2)n(-c2ccccc2)c2cc(Br)c(OC)cc12,x,-27%,u,18,x,9.2µM*
OC(CNCc1ccco1)COc1ccccc1 (stereo not given),-11%,4%,u,-1,-3%,-1%
CCn1cc(C(=O)NCc2ccc3c(c2)OCO3)c(=O)c2ccc(C)nc21,x,x,2%,x,x,x
COc1ccc(CNS(=O)(=O)c2cc(Cl)ccc2N2CC[C@@H](O)C2)cc1,x,x,x,-30,x,x
c1ccc(CNc2nc(-c3ccccc3)nc3ccccc23)cc1,-23%,-6%,u,u,-13%,22%[46.1 µM]
Oc1ccc(C=NNc2ccccn2)c(O)c1,u,11%,u,-99*,u,u
C=CCOC(=O)N[C@@H](Cc1ccccc1)/C(C(=O)OC)=C(\C)NCc1ccccc1,x,x,-11%[14.2 µM],x,x,x
COc1ccc(NC(=O)CCS(=O)(=O)c2nc(-c3ccc4c(c3)OCO4)cc(C(F)(F)F)n2)cc1,-14%,-6%,-17%[46.1 µM],-76*,i,-32%[46.1 µM]
CCOC(=O)C1=C(c2ccccc2)NC(=O)NC1c1ccc(O)c(Cl)c1 (stereo not given),x,8.9µM*,x,-102*,x,x
CN(C)c1ccc(C(=O)Nc2cccc(S(=O)(=O)N3CCCC3)c2)cc1,x,25%,x,12,x,x
CCC(C(=O)Nc1sc(C(N)=O)c(C)c1C(=O)OC)c1ccccc1 (stereo not given),-22%,-22%,13µM*,12,-11%,x
O=C(c1ccc(F)cc1)N(c1ccccc1F)C(CCc1ccccc1)c1nc2ccccc2[nH]1 (stereo not given),x,x,x,11,x,x
CCOCCCNC(=O)c1cc(Sc2ccc(C)cc2)nc2ccccc12,-19%,u,u,-60*,-28%,u
Cc1cc(C(=O)N2CCCC(C(=O)c3ccc4ccccc4c3)C2)nn1C (stereo not given),7%,-29%,u,-21,-14%,u
CC(=O)c1ccc(N2CCN(C(=O)Cn3ncc4c3-c3ccccc3OC4)CC2)cc1,-7%,u,1%[46.1 µM],-15,i,x
COCCCNC(=O)c1ccc(CSc2nc3cccnc3n2Cc2ccc(OC)cc2)cc1,-22%,-9%,x,100,-9%,-15%[46.1 µM]
Cc1ccc(Cl)cc1NC(=O)CSC1=Nc2ccccc2C2=NC(Cc3ccccc3)C(=O)N12 (stereo not given),-12%,-1%,x,u,-5%,u
c1cn(-c2ncnc3ccc(-c4ccoc4)cc23)cn1,x,28µM*,x,x,x,x
O=C(CSC1=NCCS1)Nc1nc2c(s1)CCCC2,x,20%,24%,-73*,x,24%
COc1ccc(S(=O)(=O)N(Cc2cccnc2)Cc2cc3ccccc3[nH]c2=O)cc1,x,20%,x,u,x,x
CC(C)OC(=O)c1c(NC(=O)c2cc3nc(-c4ccccc4)cc(C(F)(F)F)n3n2)sc2c1CCCC2,-11%,-1%,x,-3,-15%,6%[46.1 µM]
SMILES,VACV Venus inh,FMDV inh,MARV entry inh,HCMV antiviral,Vaccinia mCherry,LASV entry inh
COc1ccc(-c2cnc3c(NC=O)cc(-c4ccccc4)cn23)cc1OC,u,u,x,66,1.3µM*,x
COc1ccc(N2C(=O)/C(=C/c3ccc(C)o3)C(=O)NC2=S)c(OC)c1,x,20µM*,x,11,x,x
O=C(Cc1ccccn1)N1CC(=O)N2[C@H](C1)[C@@H](c1ccc(Br)cc1)[C@@H]2CO,x,x,x,63,x,x
CCOc1ccc(NC(=S)NC(=O)/C=C/c2ccc(C)cc2)c([N+](=O)[O-])c1,-9%,-22%,u,u,-13%,u
CCOC(=O)c1c(C)[nH]c(C)c1S(=O)(=O)N1CCN(c2cccc(C(F)(F)F)c2)CC1,-8%,-16%,x,-101*,-10%,10%[46.1 µM]
CCc1ccc(NC(=O)C(Cc2ccccc2)NS(=O)(=O)c2ccc3c(c2)c(=O)n(C)c(=O)n3C)cc1 (stereo not given),-12%,3%,-21%[46.1 µM],22,-10%,-7%[46.1 µM]
O=C(Nc1csc([N+](=O)[O-])c1)Nc1ccccc1Cl,0%[7.34 µM],-3%,u,-67*,i[7.34 µM],-8%
O=C(O)c1ccc(-n2ncc(Cl)c(Cl)c2=O)cc1,-14%,u,x,x,0%,x
CCn1ncc(Br)c1C(=O)Nc1cccc(F)c1,-18%,-27%,2%[46.1 µM],24,-12%,-4%[46.1 µM]
CN(c1ccc(-c2csc(NC(=O)CCCc3nc4ccccc4c(=O)[nH]3)n2)cc1)S(C)(=O)=O,-20%,35µM*,x,-19,-9%,x
O=C(OC1C2CCC1C1CN(CCc3ccccc3)CC12)c1ccccc1 (stereo not given),-30%,u,u,-68*,-23%,u
CCCCC(=O)NC(c1cccc([N+](=O)[O-])c1)c1ccc2cccnc2c1O (stereo not given),x,8%,x,-103*,x,x
Cc1snc(S(=O)(=O)/C(C#N)=N/Nc2cccc(C(F)(F)F)c2)c1C#N,u,28%,0%,x,11µM*,5%
Cc1cc(-c2ccccc2)nc(N/N=C/c2ccccc2)n1,-12%,7%,u,4,u,u
COC(=O)CSCc1nc(-c2ccc(C(=O)OC)cc2)oc1C,2%,-4%,x,-63*,1%,7.1µM*
CCOC(=O)c1cc(C)n(CCc2ccccc2)c1C,u,0%,-2%[46.1 µM],-1,i,-3%
O=C(CN(Cc1ccco1)Cc1ccco1)Nc1cc(S(=O)(=O)N2CCCCC2)ccc1Cl,x,u,x,-83*,x,x
Cc1cc(C)c(C(=O)CC(=O)c2ccccc2Cl)c(O)c1,-24%,57%,u,-70*,i,-11%
O=C(O)c1cccc(C(=O)Nc2cccc(NC(=O)C3CCCO3)c2)c1 (stereo not given),-15%,u,11µM*,14,i,10µM*
O=C(NC(CC1=CCCCC1)c1ccccc1)C(F)(F)F (stereo not given),x,x,59%[14.2 µM],x,x,u
COc1ccc(C2NC(=S)N(Cc3ccc(Cl)cc3)C(C)=C2C(C)=O)cc1 (stereo not given),x,x,x,-21,x,x
Cc1ccc(C(=O)c2cn(CC(=O)Nc3ccc(C)cc3Cl)c3nc(C)ccc3c2=O)cc1,-25%,-3%,x,12,u,30%[46.1 µM]
Cc1ccc(N2C(=O)NC(=O)/C(=C\C=C\c3ccco3)C2=O)cc1C,28%,u,u,-102*,-2%,u
